Laboratory results taken from PubChem BioAssay (NCATS).
Inconclusive results are not listed. A number with no mark means an inactive call. Calls of active or inactive are those of the source. Calls come from the whole dose curve; as a rule, active = well fitted cell-killing curve with a large enough effect; inconclusive = small, poorly fitted or top-dose-only effect, or effect the other way; inactive = no such curve, though single readings can be large or run the other way.

Assay: qHTS of pediatric cancer cell lines to identify multiple opportunities for drug repurposing: Confirmatory screen for MG 63 (6-TG R) cells (AID 1347119); note: nearly all actives have a fitted effect of over 55% in size
Conditions: MG-63 (6-TG resistant) osteosarcoma viability; series mostly up to 45.9 µM; activity change, negative = cytotoxicity: at the top concentration
Source text: Drug repurposing or repositioning has been offered as a strategy for drug development in oncology programs. This approach has special potential for childhood cancers and other rare or orphan diseases, where the expected return on new drug development has been a disincentive to pharmaceuticals.
In this project we exploit the poly-pharmacology of drugs to discover new indications via phenotypic screening of a panel of 19 well-characterized cell lines derived from solid tumors seen in children and adolescents. The goal is to identify approved drugs with previously unrecognized anticancer properties that has the potential to reveal new mechanisms and biological processes involved in carcinogenesis or drug resistance. We employed a titration-based paradigm (quantitative high-throughput screening or qHTS), where all compounds were tested at multiple concentrations for their effect on cell viability. Concentration-response curves (CRCs) were derived directly from the primary screen, and both potency and efficacy values were used to identify compounds with robust bioactivity profiles. We screened the NIH Chemical Genomics Center (NCGC) Pharmaceutical Collection (NPC) and Mechanism Interrogation Plate (MIPE) small molecule collections of approved and investigational compounds against these cell lines; and measured metabolically active cells after 48 hours of compound treatment as a proxy for cell viability.
Assay Submitter: Nathalia J. Martinez, National Center for Advancing Translational Sciences, National Institutes of Health, Rockville, MD, USA; email: natalia.martinez@nih.gov
[1] Shen, M et al. Quantitative high-throughput phenotypic screening of pediatric cancer cell lines identifies multiple opportunities for drug repurposing. Oncotarget 2017 Dec 19;9(4):4758-4772. PMID 29435139.
The cells were obtained from University of North Carolina (UNC), Pediatric Preclinical Testing Program (PPT), and Coriell Institute (CI).
qHTS cell viability assay:
Cells were assayed in growth media at a density of 500-1,000 cells/well. Five microliters of cells were dispensed into 1,536-well, white, solid-bottom, TC-treated plates (Greiner Bio One) using a multidrop dispenser and incubated at 37 degrees C, 5% CO2, under a humidified atmosphere for 5 hours. Twenty-three nanoliters of compounds and controls (neutral control DMSO or positive control bortezomib at final concentration of 2.3 µM) were subsequently transferred by Kalypsys pintool. For primary screens, the MIPE collection was tested at 11-point dilutions (final concentrations range from 0.78 nM to 46 µM) and the NPC collection at 8-point dilutions (final concentrations range from 0.59 nM to 46 µM). Compounds tested in follow-up screens were assayed at 11-point dilutions. Cells were incubated for 48 hours, followed by addition of 3 µL of CellTiter-Glo (Promega). After a 15 min incubation at room temperature, samples were analyzed for luminescence intensity using a ViewLux High-throughput CCD imager equipped with clear filters.
Potency is the fitted concentration of half-maximal effect.

SMILES | Potency | activity change, negative = cytotoxicity
C[C@@]12C(=O)OC(=O)[C@]1(C)C1CCC2O1 | 2080 nM (active) | 
CCN(CC)CCOc1ccc2c(c1)C(=O)c1cc(OCCN(CC)CC)ccc1-2 |  | -10.7%
C[C@H]1O[C@@H](O[C@H]2CC[C@@]3(C)[C@H](CC[C@@H]4[C@@H]3C[C@@H](O)[C@]3(C)[C@@H](C5=CC(=O)OC5)CC[C@]43O)C2)C[C@H](O)[C@@H]1O[C@H]1C[C@H](O)[C@H](O[C@H]2C[C@H](O)[C@H](O[C@@H]3O[C@H](CO)[C@@H](O)[C@H](O)[C@H]3O)[C@@H](C)O2)[C@@H](C)O1 | 293 nM (active) | 
O=C(CCCN1CC=C(n2c(=O)[nH]c3ccccc32)CC1)c1ccc(F)cc1 |  | -13.7%
Nc1nc(Cl)nc2c1ncn2[C@@H]1O[C@H](CO)[C@@H](O)[C@@H]1F | 522 nM (active) | 
CCN[C@@H]1C[C@H](N)[C@@H](OC2OC(CN)=CCC2N)[C@H](O)[C@H]1O[C@H]1OC[C@](C)(O)[C@H](NC)[C@H]1O (stereo not given in full) |  | -17.7% [at 0.556 µM]
O=C(Oc1cccc2cccnc12)c1ccccc1 |  | -30.9%
CCCCCCCCCCC[C@@H](C[C@@H]1OC(=O)[C@H]1CCCCCC)OC(=O)[C@H](CC(C)C)NC=O |  | -15.2%
COc1ccc(C(=O)c2ccccc2)c(O)c1 |  | -20.1%
CCN1/C(=C/C=C/c2sc3ccccc3[n+]2CC)Sc2ccccc21 | 465 nM (active) | 
